Targets with a hit are over-represented here; the source holds about 7,900 in all. About 0.6% of all pairs of compound and target were hits. A number with no mark means an inactive call.
Legend:
Assay in all cases: log2 fold change, soluble protein after heating vs DMSO (PISA); higher = thermal stabilisation; K562 cells, 10 uM, 30 min; active = over 0.2 and 3.5 SD of the protein, either way, in both replicates (recomputed)
[1] = compound: NC(=O)Nc1cc(-c2cccc(F)c2)sc1C(=O)N[C@H]1CCCNC1
Summary of the method: (§1)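 K562 cells at 2×10^6 cells/mL were treated with 10 μM compound for 30 min. Aliquots were heated for 3 min across 48°C-58°C, pooled, and extracted in PBS with 0.5% NP-40 at 4°C; soluble protein was the supernatant after 21,000xg for 90 min. Soluble protein was quantified by TMTpro 16plex LC-MS/MS with channel sums equalised, and reported as log2 fold change in thermal stability against DMSO controls, with values from duplicates.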

[2] = compound: NC(=O)c1cnc(N[C@@H]2CCCC[C@@H]2N)nc1Nc1cccc(-n2nccn2)c1
Summary of the method: as §1

[3] = compound: NC1(c2ccc(-c3nc4ccn5c(=O)[nH]nc5c4cc3-c3ccccc3)cc2)CCC1
Summary of the method: as §1

[4] = compound: NCC(=O)Nc1ccc(-n2nc(C(F)(F)F)cc2-c2ccc3c(ccc4ccccc43)c2)cc1
Summary of the method: as §1

entinostat = compound: Nc1ccccc1NC(=O)c1ccc(CNC(=O)OCc2cccnc2)cc1 [entinostat]
Summary of the method: as §1

vorinostat = compound: O=C(CCCCCCC(=O)Nc1ccccc1)NO [vorinostat]
Summary of the method: as §1

citarinostat = compound: O=C(CCCCCCNC(=O)c1cnc(N(c2ccccc2)c2ccccc2Cl)nc1)NO [citarinostat]
Summary of the method: as §1

silmitasertib = compound: O=C(O)c1ccc2c(c1)nc(Nc1cccc(Cl)c1)c1ccncc12 [silmitasertib]
Summary of the method: as §1

[5] = compound: O=C1NC(=O)C(c2cnc3ccccn23)=C1c1cn2c3c(cc(F)cc13)CN(C(=O)N1CCCCC1)CC2
Summary of the method: as §1

[6] = compound: c1cc(OCCN2CCCCC2)cc(-c2n[nH]c3ccc(-c4nnc[nH]4)cc23)c1
Summary of the method: as §1

Chain of UniProt Q8N4A0 (Q8N4A0 whole entry, looked up): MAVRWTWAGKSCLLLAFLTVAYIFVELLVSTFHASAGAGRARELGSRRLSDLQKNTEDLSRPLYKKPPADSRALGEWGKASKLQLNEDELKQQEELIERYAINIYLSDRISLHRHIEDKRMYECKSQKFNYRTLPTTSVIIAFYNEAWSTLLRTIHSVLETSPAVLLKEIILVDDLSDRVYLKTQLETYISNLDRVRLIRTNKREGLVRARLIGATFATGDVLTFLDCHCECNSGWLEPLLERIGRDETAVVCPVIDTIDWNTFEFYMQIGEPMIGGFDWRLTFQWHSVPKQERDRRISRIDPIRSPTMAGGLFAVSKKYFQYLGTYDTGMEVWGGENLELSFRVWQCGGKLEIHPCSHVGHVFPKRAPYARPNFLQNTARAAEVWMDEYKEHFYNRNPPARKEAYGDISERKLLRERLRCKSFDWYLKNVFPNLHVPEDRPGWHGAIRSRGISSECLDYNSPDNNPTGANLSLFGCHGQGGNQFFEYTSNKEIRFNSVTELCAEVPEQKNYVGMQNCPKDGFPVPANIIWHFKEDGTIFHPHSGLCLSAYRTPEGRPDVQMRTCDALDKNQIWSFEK
Chain of UniProt Q9Y3I1 (Q9Y3I1 whole entry, looked up): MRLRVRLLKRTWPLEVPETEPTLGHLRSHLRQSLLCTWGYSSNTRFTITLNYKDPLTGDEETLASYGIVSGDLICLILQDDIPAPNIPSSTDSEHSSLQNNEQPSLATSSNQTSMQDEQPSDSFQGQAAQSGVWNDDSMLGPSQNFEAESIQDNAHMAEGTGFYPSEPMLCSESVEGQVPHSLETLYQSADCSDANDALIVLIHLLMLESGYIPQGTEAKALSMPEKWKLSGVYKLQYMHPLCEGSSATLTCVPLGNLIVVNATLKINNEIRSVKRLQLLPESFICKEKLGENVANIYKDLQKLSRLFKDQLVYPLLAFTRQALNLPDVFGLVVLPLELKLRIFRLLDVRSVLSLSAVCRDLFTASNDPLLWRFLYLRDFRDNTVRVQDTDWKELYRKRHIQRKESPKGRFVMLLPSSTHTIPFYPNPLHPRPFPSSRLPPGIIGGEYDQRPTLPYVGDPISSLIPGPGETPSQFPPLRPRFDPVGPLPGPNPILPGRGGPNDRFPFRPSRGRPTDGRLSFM
Chain of UniProt P31150 (P31150 whole entry, looked up): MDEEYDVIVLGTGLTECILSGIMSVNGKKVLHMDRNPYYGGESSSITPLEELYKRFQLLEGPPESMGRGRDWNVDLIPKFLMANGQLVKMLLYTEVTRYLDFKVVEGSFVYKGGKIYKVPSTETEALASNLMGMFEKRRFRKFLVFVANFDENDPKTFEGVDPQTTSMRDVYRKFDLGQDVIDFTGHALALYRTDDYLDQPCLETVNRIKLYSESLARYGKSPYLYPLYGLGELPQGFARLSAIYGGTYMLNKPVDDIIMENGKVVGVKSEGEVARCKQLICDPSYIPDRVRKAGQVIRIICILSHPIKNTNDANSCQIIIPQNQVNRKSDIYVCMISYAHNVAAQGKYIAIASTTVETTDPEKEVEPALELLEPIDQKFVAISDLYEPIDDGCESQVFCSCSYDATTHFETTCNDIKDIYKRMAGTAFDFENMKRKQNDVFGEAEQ
Chain of UniProt Q86UX7 (Q86UX7 whole entry, looked up): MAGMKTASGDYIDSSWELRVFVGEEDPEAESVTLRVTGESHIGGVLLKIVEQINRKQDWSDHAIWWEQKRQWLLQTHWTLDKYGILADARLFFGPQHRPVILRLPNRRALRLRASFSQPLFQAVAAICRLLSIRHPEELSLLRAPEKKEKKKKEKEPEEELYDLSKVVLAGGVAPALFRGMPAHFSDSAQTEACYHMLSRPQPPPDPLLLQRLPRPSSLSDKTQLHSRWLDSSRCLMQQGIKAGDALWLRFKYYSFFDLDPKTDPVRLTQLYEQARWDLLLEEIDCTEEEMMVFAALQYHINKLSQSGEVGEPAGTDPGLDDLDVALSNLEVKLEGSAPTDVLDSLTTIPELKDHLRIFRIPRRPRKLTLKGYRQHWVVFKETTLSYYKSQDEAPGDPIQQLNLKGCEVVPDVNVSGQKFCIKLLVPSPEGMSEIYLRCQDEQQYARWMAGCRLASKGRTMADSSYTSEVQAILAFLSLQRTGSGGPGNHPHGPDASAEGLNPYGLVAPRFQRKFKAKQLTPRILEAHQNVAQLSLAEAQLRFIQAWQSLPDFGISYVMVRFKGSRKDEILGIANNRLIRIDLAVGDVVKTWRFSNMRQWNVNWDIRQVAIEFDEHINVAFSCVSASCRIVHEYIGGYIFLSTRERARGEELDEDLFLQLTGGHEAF
Chain of UniProt Q9H0R8 (Q9H0R8 whole entry, looked up): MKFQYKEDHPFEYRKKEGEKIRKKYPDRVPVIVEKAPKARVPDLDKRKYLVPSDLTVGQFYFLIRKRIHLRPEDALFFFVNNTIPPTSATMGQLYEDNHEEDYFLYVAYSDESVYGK
Chain of UniProt P02008 (P02008 whole entry, looked up): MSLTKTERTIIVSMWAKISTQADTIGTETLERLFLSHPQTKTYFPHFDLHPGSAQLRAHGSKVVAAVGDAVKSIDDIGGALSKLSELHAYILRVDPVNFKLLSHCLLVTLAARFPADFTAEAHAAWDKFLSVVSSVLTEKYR
Chain of UniProt O14893 (O14893 whole entry, looked up): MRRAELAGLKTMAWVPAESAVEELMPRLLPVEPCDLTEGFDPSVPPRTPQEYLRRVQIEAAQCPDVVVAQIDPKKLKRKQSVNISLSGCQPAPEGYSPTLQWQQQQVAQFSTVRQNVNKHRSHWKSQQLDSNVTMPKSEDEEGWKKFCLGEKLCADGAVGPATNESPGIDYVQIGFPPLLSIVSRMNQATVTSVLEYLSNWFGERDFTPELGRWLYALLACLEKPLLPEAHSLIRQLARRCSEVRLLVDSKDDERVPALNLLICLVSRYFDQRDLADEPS
Chain of UniProt P22830 (P22830 whole entry, looked up): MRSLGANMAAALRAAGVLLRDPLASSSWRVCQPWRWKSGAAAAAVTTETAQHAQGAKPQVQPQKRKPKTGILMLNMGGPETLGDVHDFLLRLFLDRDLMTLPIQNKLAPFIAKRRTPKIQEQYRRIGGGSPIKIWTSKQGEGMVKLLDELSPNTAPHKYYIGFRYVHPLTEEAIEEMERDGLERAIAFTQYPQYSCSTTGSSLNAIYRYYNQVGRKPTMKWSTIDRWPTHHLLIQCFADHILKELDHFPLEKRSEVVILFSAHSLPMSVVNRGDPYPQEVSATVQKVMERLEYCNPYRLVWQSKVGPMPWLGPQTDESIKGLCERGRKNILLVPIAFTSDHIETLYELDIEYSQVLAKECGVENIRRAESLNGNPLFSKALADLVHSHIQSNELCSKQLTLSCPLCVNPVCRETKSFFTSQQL
Chain of UniProt Q9BUP3 (Q9BUP3 whole entry, looked up): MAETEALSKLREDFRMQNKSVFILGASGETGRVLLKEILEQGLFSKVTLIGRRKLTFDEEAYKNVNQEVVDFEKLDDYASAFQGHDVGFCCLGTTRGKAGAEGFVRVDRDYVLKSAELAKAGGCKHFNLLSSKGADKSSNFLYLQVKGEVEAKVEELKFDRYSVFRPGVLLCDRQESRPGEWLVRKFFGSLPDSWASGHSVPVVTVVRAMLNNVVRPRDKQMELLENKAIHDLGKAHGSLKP
Chain of UniProt Q13889 (Q13889 whole entry, looked up): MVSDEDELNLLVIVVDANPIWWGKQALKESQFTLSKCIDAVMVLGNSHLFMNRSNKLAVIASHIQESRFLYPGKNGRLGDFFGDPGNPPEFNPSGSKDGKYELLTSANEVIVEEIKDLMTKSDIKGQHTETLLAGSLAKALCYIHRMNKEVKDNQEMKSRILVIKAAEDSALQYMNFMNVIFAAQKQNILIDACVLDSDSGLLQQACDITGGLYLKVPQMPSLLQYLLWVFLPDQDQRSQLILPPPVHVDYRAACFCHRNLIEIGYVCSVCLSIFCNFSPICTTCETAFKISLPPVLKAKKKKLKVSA
Chain of UniProt P07910 (P07910 whole entry, looked up): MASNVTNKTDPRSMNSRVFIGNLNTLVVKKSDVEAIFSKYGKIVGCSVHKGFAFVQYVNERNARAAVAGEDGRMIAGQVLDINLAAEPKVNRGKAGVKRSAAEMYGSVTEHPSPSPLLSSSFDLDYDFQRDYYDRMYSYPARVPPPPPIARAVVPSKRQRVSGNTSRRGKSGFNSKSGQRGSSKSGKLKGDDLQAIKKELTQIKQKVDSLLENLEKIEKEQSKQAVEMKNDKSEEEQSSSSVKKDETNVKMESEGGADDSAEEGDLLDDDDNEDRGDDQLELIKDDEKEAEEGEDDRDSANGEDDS
Chain of UniProt Q6P3S6 (Q6P3S6 whole entry, looked up): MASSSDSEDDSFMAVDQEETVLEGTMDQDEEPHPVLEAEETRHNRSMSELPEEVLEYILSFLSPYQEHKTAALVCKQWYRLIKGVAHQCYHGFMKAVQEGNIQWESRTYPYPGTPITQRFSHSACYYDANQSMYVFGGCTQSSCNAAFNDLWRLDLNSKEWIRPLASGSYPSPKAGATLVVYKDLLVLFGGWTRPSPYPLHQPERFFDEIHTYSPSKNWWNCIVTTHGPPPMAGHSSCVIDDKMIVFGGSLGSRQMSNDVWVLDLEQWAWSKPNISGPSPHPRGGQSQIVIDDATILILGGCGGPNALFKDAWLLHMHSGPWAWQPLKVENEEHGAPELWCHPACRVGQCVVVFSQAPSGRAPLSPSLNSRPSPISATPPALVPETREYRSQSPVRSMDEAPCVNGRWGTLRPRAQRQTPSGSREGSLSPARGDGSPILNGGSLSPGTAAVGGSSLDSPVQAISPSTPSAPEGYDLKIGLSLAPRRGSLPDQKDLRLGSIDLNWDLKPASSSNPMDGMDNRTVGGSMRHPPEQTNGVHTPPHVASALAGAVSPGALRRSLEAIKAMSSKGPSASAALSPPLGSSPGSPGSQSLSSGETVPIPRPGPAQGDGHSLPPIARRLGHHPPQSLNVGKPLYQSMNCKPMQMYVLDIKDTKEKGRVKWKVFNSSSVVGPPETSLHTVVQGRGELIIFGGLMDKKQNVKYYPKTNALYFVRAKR
Chain of UniProt Q9Y3D6 (Q9Y3D6 whole entry, looked up): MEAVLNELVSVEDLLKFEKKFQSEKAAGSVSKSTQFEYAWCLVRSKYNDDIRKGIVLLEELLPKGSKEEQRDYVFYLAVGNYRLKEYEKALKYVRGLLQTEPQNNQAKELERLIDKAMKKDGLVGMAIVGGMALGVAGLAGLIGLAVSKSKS

Row | Target | log2 fold change [1] | log2 fold change [2] | log2 fold change [3] | log2 fold change [4] | log2 fold change (entinostat) | log2 fold change (vorinostat) | log2 fold change (citarinostat) | log2 fold change (silmitasertib) | log2 fold change [5] | log2 fold change [6]
1 | IFT74 (UniProt Q96LB3) | 0.035 | 0.009 | 0.135 | 0.045 | -0.091 | 0.101 | 0.171 | -0.187 | -0.021 | 0.06
2 | FBXO42 (UniProt Q6P3S6) | -0.048 | -0.087 | -0.176 | 0.061 | -0.028 | -0.03 | -0.001 | 0.006 | 0.013 | -0.026
3 | GOLGB1 isoform 2 (UniProt Q14789) | 0.106 | -0.062 | -0.044 | 0.026 | 0.024 | -0.019 | -0.008 | 0.009 | 0.039 | 0.167
4 | FIS1 (UniProt Q9Y3D6) | -0.013 | 0.075 | 0.002 | 0.133 | -0.004 | -0.027 | 0.051 | -0.017 | -0.03 | -0.006
5 | GLUD2 (UniProt P49448) | -0.086 | -0.03 | -0.006 | 0.027 | -0.053 | -0.051 | -0.07 | -0.136 | -0.008 | -0.017
6 | HTATIP2 isoform 3 (UniProt Q9BUP3) | -0.047 | 0.036 | -0.07 | -0.037 | -0.006 | 0.038 | 0.05 | 0.01 | -0.066 | -0.045
7 | HDDC2 (UniProt Q7Z4H3) | -0.013 | 0.111 | -0.005 | 0.032 | -0.03 | -0.036 | 0.032 | -0.032 | 0.029 | -0.041
8 | GSK3B isoform 2 (UniProt P49841) | -0.027 | -0.06 | -0.055 | -0.028 | 0.005 | 0.023 | 0.047 | 0.012 | 0.29 (active) | –
9 | FERMT3 (UniProt Q86UX7) | -0.055 | -0.107 | -0.106 | -0.065 | 0.032 | 0.026 | 0.067 | -0.001 | -0.048 | -0.02
10 | GEMIN2 (UniProt O14893) | -0.05 | -0.015 | 0.017 | -0.116 | -0.055 | 0.102 | -0.103 | 0.038 | 0.375 (active) | 0.073
11 | FBXO7 (UniProt Q9Y3I1) | 0.061 | -0.052 | -0.077 | -0.044 | 0.038 | 0.097 | 0.013 | 0.031 | -0.026 | -0.052
12 | HPCAL1 (UniProt P37235) | 0.033 | -0.014 | -0.152 | -0.032 | 0.006 | -0.018 | 0.032 | 0.028 | -0.03 | -0.032
13 | GALNT4 (UniProt Q8N4A0) | -0.013 | -0.117 | -0.072 | -1.32 (active) | -0.064 | 0.055 | 0.009 | 0.003 | 0.051 | -0.064
14 | GTF2H3 (UniProt Q13889) | -0.133 | -0.152 | 0.12 | -0.063 | 0.141 | 0.037 | -0.049 | -0.004 | -0.041 | -0.015
15 | H2AZ1 (UniProt P0C0S5) | 0.067 | 0.258 | 0.444 | -0.038 | 0.135 | 0.19 | -0.058 | 0 | 0.086 | -0.032
16 | GDI1 (UniProt P31150) | -0.018 | -0.066 | -0.051 | -0.04 | -0.016 | 0.022 | 0.014 | -0.012 | -0.037 | -0.04
17 | FKBP3 (UniProt Q00688) | 0.042 | 0.019 | 0.02 | 0.037 | 0.016 | 0.007 | 0.009 | -0.034 | -0.02 | 0.054
18 | HNRNPC isoform 2 (UniProt P07910) | -0.032 | -0.049 | 0.568 | -0.037 | 0.148 | -0.041 | -0.062 | 0.199 | 0.104 | -0.252
19 | HBZ (UniProt P02008) | 0.03 | -0.042 | 0 | 0.026 | 0.059 | -0.022 | 0.027 | -0.019 | -0.055 | -0.018
20 | GABARAPL2 (UniProt P60520) | -0.036 | -0.088 | -0.145 | -0.079 | -0.011 | 0.063 | 0.041 | -0.049 | -0.048 | 0.015
21 | HMG20A (UniProt Q9NP66) | 0 | 0.126 | -0.054 | -0.056 | 0.064 | 0.09 | 0.072 | 0.069 | 0 | -0.167
22 | HNRNPUL2 (UniProt Q1KMD3) | -0.04 | 0.02 | 0.153 | 0.017 | -0.026 | -0.004 | -0.077 | 0.046 | 0.15 | -0.104
23 | FECH isoform 2 (UniProt P22830) | -0.031 | 0.171 | 0.288 | 0.021 | -0.01 | -0.228 | -0.031 | -0.035 | 0 | 0.38
24 | GNL1 (UniProt P36915) | -0.045 | -0.071 | -0.114 | -0.019 | 0.001 | 0.008 | 0.022 | -0.021 | -0.005 | -0.011
25 | GLUD1 (UniProt P00367) | -0.058 | -0.014 | -0.043 | -0.032 | -0.051 | -0.061 | -0.023 | -0.095 | 0.082 | 0.052
26 | GABARAPL1 isoform 2 (UniProt Q9H0R8) | -0.051 | -0.13 | -0.252 (active) | -0.134 | -0.009 | -0.028 | 0.038 | -0.083 | -0.049 | 0.021
27 | HMGN1 (UniProt P05114) | 0 | 0.024 | 0.144 | 0.03 | -0.053 | -0.048 | -0.096 | 0.037 | -0.003 | -0.023
28 | FNTA (UniProt P49354) | 0.009 | 0.061 | 0.028 | 0 | -0.02 | 0.004 | -0.02 | 0.016 | -0.001 | 0.696 (active)
29 | FDFT1 (UniProt P37268) | 0.044 | 0.064 | -0.042 | 0.035 | -0.008 | -0.018 | 0.086 | -0.031 | 0.004 | 0.093
30 | GPKOW (UniProt Q92917) | -0.014 | 0 | -0.096 | -0.216 | 0.042 | 0.122 | 0.048 | -0.078 | -0.061 | -0.01

— the supplement of paper PMC10849652
